Only some compounds are listed: those with a hit (about 0.51% of all), similar ones and a draw of the others.
Vif-APOBEC3F blk – inhibitors of Vif-A3F interaction; Potency, µM (series often up to 46.1 µM), without a hit: at the highest dose activity, negative = active; AID 602313; HeLa A3F-eYFP + Vif (tagged APOBEC3F with the HIV-1 protein that degrades it), YFP fluorescence increase; hit rate 0.2% among 390,000; also: % of control where 0% means no effect; nearly all actives have a fitted effect of over 65% in size
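Fluorescence increase (Ex 488/Em 500-530) after overnight compound treatment at 37 deg C flags inhibition of Vif-driven A3F-eYFP loss in stable HeLa A3F-eYFP/Vif cells seeded overnight beforehand.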
PINK1 modulator – modulators of PINK1 expression; PINK1 immunofluorescence, high-content cytometry, 24 h; Potency, µM (highest dose often 76.6 µM), inactives show top-dose activation (PINK1 increase), usual class: activators; hit rate 0.2% among 410,000; AID 624263; active = well fitted activation curve with a large enough effect; inconclusive = small, poorly fitted or top-dose-only effect; cell line not stated here; also: % of control where 0% means no effect; nearly all actives have a fitted effect of over 65% in size
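PINK1 protein level read as immunofluorescence by microplate cytometer in a fixed, stained stable cell line after 24 h exposure to five compound concentrations, with CCCP as control.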
Vif-A3G inh – blocks the Vif interaction with human APOBEC3G. Q9HC16. Potency, µM (titrated, usually from 46.1 µM), for inactives: at the top dose activity, negative = active, usual class: inhibitors. HeLa A3G-eYFP + Vif (tagged APOBEC3G with the HIV-1 protein that degrades it), YFP fluorescence, overnight. AID 602310. hit rate 0.076% among 410,000; also: % is scaled to controls: 0 for no effect and ±100 for the full control effect; nearly all actives have a fitted effect of over 60% in size
Target sequence (Q9HC16 whole entry, looked up): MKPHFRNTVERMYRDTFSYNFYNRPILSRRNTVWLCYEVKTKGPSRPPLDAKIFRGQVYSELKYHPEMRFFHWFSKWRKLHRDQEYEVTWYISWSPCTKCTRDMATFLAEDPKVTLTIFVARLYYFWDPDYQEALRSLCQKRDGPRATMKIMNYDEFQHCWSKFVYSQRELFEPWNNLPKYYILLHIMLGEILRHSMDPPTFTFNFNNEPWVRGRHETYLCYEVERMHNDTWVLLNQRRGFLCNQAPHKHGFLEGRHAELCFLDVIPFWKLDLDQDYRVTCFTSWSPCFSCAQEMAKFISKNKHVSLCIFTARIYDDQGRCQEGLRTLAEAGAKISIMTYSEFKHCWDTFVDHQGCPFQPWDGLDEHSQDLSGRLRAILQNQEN
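HeLa cells stably expressing Vif and C-terminally eYFP-tagged A3G, seeded overnight at 37 deg C, then exposed to compound by pintool overnight at 37 deg C. Rise in yellow fluorescence (Ex 488/Em 500-530, Acumen) marks blocked Vif-driven A3G degradation.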
Epigenetic reg – epigenetic control regulation, reporter derepression; hit rate 0.2% among 280,000; murine LDR cells, GFP reporter derepression, 30 h; Potency, µM (doses to about 53.9 µM), for inactives: top-dose GFP activation, usual class: activators; also: % of control where 0% means no effect; nearly all actives have a fitted effect of over 60% in size
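Murine LDR cells bearing a silenced CMV-driven GFP reporter were exposed to compound for 30 h at 37 C. After PBS washes, GFP-positive cells (20-120 um objects) counted by laser-scanning microplate cytometry.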
Starred values were filed as active, the others as inactive; i = inactive; ? = inconclusive; nt = no result shown; [ ] = remark or other dose. Unless noted, calls follow the shape of the dose curve; as a rule, active = well fitted curve in the direction sought with a large enough effect; inconclusive = small, poorly fitted or top-dose-only effect, or another doubt; inactive = no such curve, though single readings can be large; an effect the other way counts as inactive or inconclusive. Potency is read from the fitted curve at half-maximal effect.

SMILES | Vif-APOBEC3F blk | PINK1 modulator | Vif-A3G inh | Epigenetic reg
COc1ccccc1-c1ccnc(-n2ncc(C(=O)N[C@H]3CCCCNC3=O)c2C2CC2)n1 | nt | 10% | nt | nt
Nc1c(C(=O)O)sc2nc(-c3ccccc3)cc(-c3ccc(Cl)cc3)c12 | -12% | 0% | -11% | 0%
O=C(Nc1cccc(Cl)c1)c1c(NC(=O)C(F)(F)F)sc2c1CCCC2 | 5% | 40µM* | -4% | -2%
C=CCN=C1S/C(=C\c2ccc(Cl)cc2)C(=O)N1CC=C | -29% | 6% | -5% | 6%
Cc1ccc(S(=O)(=O)Nc2nc3ccccc3nc2Nc2cccc(S(=O)(=O)N3CCCC3)c2)cc1 | 7.1µM* | ? | -268% | 1%
FC(F)(F)c1ccccc1NC(=S)NN=C1CCCCCC1 | 6.3µM* | 10% | ? | -4%
COc1ccc(CN2CCCC(c3nc(-c4ccncc4)ncc3-c3ccccc3C)C2)c(OC)c1 (stereo unspecified) | nt | 1% | nt | nt
CCOC(=O)Nc1cc2c(c(N)n1)N=C(c1ccccc1)CN2 | 22µM* | 4% | ? | nt
CCN1/C(=C/c2cc[n+](C)cc2)C=Cc2cc(C)ccc21 | 13µM* | 10µM* | ? | ?
O=C(NCC(c1cccs1)N1CCOCC1)c1cc([N+](=O)[O-])ccc1Cl (stereo unspecified) | 3% | -2% | -1% | -1%
Cc1ccc(-c2nc3ncccc3o2)cc1NC(=O)c1ccc([N+](=O)[O-])o1 | 22µM* | -2% | 0% | nt
CC[n+]1c(/C=C/c2c[nH]c3ccccc23)ccc2cc(C)ccc21 | -124% | 4% | ? | 4.5µM*
CCN(CC)c1ccc(/C=C/c2cc(-c3ccccc3)c3ccccc3n2)cc1 | ? | 1% | ? | 3.2µM*
O=Cc1sc(Nc2ccccc2)nc1Cl | 25µM* | 4% | ? | 1%
COC(=O)c1cc(CNC(=O)c2cccc(C)c2)cc(NC(=O)c2ccncc2)c1 | nt | 0% | nt | nt
Cc1cccn2c(=O)c3cc(C#N)c(=NC(=O)c4ccncc4)n(CCCOC(C)C)c3nc12 | -3% | 0% | -1% | 3%
CCOC(=O)/C=C1\CN(Cc2ccc(OC)cc2)S(=O)(=O)c2ccc(C(F)(F)F)cc21 | nt | nt | -1% | nt
COc1ccc(CN2CCOc3c(O)cc(-c4cc(C)c5ccc(F)cc5n4)cc3C2)c(O)c1 | nt | 0% | nt | nt
COc1ccc(Nc2sc(C(=O)c3ccc(Cl)cc3)c(N)c2C(=O)Nc2ccccc2OC)cc1 | 2% | 16µM* | -7% | 4%
COC(=O)[C@@H]1CCCN1Cc1ccc2c(c1)CN(Cc1coc3ccc(C)cc3c1=O)CCO2 | nt | 1% | nt | nt
FC(F)(F)c1cccc(-c2nc3nc(Cl)c(Cl)nc3[nH]2)c1 | 1% | 2.8µM* | ? | 1%
CN(C)CCN(C(=O)/C=C/c1cccs1)c1nc2c(F)cc(F)cc2s1 | 11µM* | -2% | -18% | 1%
CC(O)(COc1ccccc1)c1ccc2c(c1)CN(Cc1cccc3cccnc13)CCO2 (stereo unspecified) | nt | 0% | nt | nt
COc1ccc(/C=C/C(=O)NCC2Cc3cc(Cl)cc(-c4ncccn4)c3O2)cc1 (stereo unspecified) | nt | 1% | nt | nt
CN(C)c1ccc(/C=C/c2cc(/C=C/c3ccc(N(C)C)cc3)c3ccccc3n2)cc1 | nt | 20% | 2.8µM* | nt
SMILES | Vif-APOBEC3F blk | PINK1 modulator | Vif-A3G inh | Epigenetic reg
S=C(Nc1cccc2ccccc12)NN1CCCCCC1 | 22µM* | -2% | 0% | nt
CN(Cc1cnc2ccccn12)C(=O)c1cc(NC(=O)c2ccccc2)cc2ncn(C3CCCC3)c12 | nt | 1% | nt | nt
CC1CN(CC(=O)NCCc2ccncc2)Cc2ccccc2O1 (stereo unspecified) | nt | 0% | nt | nt
CCc1nc2cc(C(=O)N3CCC[C@H]3CO)cc(NC(=O)c3ccccc3OC)c2n1C | nt | -1% | nt | nt
Cc1ccc(NC(=O)c2ccc(NCCc3ccccc3)c([N+](=O)[O-])c2)cc1F | 1% | ? | -4% | 13µM*
CC(=O)Oc1ccccc1/C=C/c1nc2ccccc2c(=O)o1 | 3% | -1% | 0% | nt
CCCC(=O)Nc1nnc(SCC)s1 | 9% | 0% | 0% | -1%
COC(=O)CC1C(=O)NCCN1C(=O)CN1Cc2ccccc2OC(c2ccccc2)C1 (stereo unspecified) | nt | 2% | nt | nt
C/C(CCc1ccc2c(c1)OCO2)=N\NC(=S)NC(C)C | 13µM* | -1% | 1% | ?
CCN(CC)c1ccc(/C=C/c2sc3ccccc3[n+]2CCCCI)cc1 | nt | 32µM* | -11% | nt
Cc1oc(-c2ccccc2NC(=O)c2ccccn2)nc1CNC(=O)c1cccc(C#CC(C)(C)O)c1 | nt | -1% | nt | nt
O=[N+]([O-])c1ccc(N/N=C/c2c[nH]c3ccccc23)c(S(=O)(=O)Nc2ccc(Cl)cc2)c1 | 25µM* | ? | ? | ?
CCCOCc1cc(CN2CCN(c3cccc(Cl)c3)CC2)c(O)c2ncccc12 | ? | ? | -3% | ?
CC(C)OC(=O)c1c2c(n3ccccc13)C(=O)c1ccccc1C2=O | ? | 11% | ? | 10µM*
NN=C1c2ccccc2C(=O)C1C(=O)C(c1ccccc1)c1ccccc1 (stereo unspecified) | i | 0% | 11µM* | nt
CCOC(=O)C1CCN(S(=O)(=O)c2ccc(C(C)=O)cc2)CC1 | -25% | 11µM* | -2% | -1%
O=C(NCC1Cc2cccc(-c3cccnc3)c2O1)c1cc(-c2ccccc2)n[nH]1 (stereo unspecified) | nt | 0% | nt | nt
CCCCN1C(=O)/C(=C/C=C2\N(C)c3ccccc3C2(C)C)SC1=S | nt | nt | nt | 2.5µM*
CC(C)(C)C1C=C(Sc2ccccc2)C(=O)O1 (stereo unspecified) | -15% | 16µM* | -1% | 2%
CCCCN1C(=O)/C(=C/C=C2\SCCN2C)SC1=S | ? | 10% | ? | 18µM*
COc1ccc2c3c([nH]c2c1)[C@@H]1C[C@@H]2[C@@H](C[C@H](O)[C@H](OC)[C@H]2C(=O)O)CN1CC3 | nt | nt | nt | 0%[16.9 µM]
CC(C)(C)n1ncc2c(=O)n(Cc3cccc(C#N)c3)cnc21 | nt | nt | -2% | nt
CN(C)c1ccc(/C=C/c2ccnc3ccc(Cl)cc23)cc1 | nt | 2% | -16% | nt
CCCCNc1c(-c2ccc(OC)c(Sc3ccc(OC)cc3)c2)nc2cnccn12 | 3% | 28% | -19% | nt
CCCCCc1cc(O)c2c(C)cc(=O)oc2c1 | 5% | 11µM* | 0% | 1%
SMILES | Vif-APOBEC3F blk | PINK1 modulator | Vif-A3G inh | Epigenetic reg
CN1CCN(Cc2cc(COCc3ccccc3)c3cccnc3c2O)CC1 | ? | -1% | -6% | 3.5µM*
CCOC(=O)/C=c1\s/c(=C\c2ccc(C(=O)OC)cc2)c(=O)n1CC(=O)Nc1ccccc1 | ? | 2% | 1% | ?
COc1ccc(CN2CC[C@H]3C=CC[C@@H](C(=O)Nc4ccccc4)[C@H]3C2=O)cc1OC | nt | nt | 1% | nt
O=C(NCC1Cc2cccc(-c3cnccn3)c2O1)c1ccc(F)c(Cl)c1 (stereo unspecified) | nt | 1% | nt | nt
Cc1cc(/C=C2\SC(=S)N(Cc3ccco3)C2=O)c(C)n1-c1cccnc1 | 11µM* | ? | 5.6µM* | 22µM*
COc1ccc(CN2CCOc3ccc(CN4CCC(O)CC4)cc3C2)c(OC)c1OC | nt | -1% | nt | nt
COc1ccc(-n2c(-c3ccc(Br)cc3)c[n+]3c2CCc2ccccc2-3)cc1 | 2% | 28µM* | 3% | 16%
N#Cc1ccccc1NC(=O)CSc1nc(-c2ccccc2)cc(C(F)(F)F)c1C#N | 11µM* | 10% | -30% | 13µM*
CN(c1ccccc1)S(=O)(=O)CS(=O)(=O)N(C)c1ccccc1 | 9% | -1% | 1% | nt
CCN(CC)CCCNc1ccc2ncn3c4ccc(O)cc4c(=O)c1c23 | 22µM* | -4% | ? | nt

Assay outcomes: PubChem, National Center for Advancing Translational Sciences (NCATS)
